# From the supplement of paper PMC3334620
# In all, about 33,000 sequences were measured (“E-score (-0.5 to 0.5)”: median about -0.01, highest 2% from about 0.26 on). Shown is part of a subset that was picked to be rich in the highest values.
# Target: Ste12 (UniProt P13574)
# Experiment: PBM E-score (8-mer binding enrichment) (E-score (-0.5 to 0.5)); higher = stronger / more preferred TF binding
# Details: protein concentration: 200 nM; construct: GST-DNA-binding domain
# Description: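 Universal 'all 10-mer' protein binding microarrays (Agilent AMADID 015681) probed with GST-tagged S. cerevisiae TFs (full-length or DBD) made by in vitro transcription/translation (PURExpress), about 100-200 nM. Bound TF was detected with fluorescent anti-GST. Each ungapped 8-mer (which stands for itself and its reverse complement) is scored by the PBM enrichment score (E-score), a modified Wilcoxon-Mann-Whitney statistic from -0.5 to +0.5, computed with the Universal PBM Analysis Suite. Scale: above 0.35 generally sequence-specific binding.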
# Sequence of UniProt P13574 (P13574 whole entry): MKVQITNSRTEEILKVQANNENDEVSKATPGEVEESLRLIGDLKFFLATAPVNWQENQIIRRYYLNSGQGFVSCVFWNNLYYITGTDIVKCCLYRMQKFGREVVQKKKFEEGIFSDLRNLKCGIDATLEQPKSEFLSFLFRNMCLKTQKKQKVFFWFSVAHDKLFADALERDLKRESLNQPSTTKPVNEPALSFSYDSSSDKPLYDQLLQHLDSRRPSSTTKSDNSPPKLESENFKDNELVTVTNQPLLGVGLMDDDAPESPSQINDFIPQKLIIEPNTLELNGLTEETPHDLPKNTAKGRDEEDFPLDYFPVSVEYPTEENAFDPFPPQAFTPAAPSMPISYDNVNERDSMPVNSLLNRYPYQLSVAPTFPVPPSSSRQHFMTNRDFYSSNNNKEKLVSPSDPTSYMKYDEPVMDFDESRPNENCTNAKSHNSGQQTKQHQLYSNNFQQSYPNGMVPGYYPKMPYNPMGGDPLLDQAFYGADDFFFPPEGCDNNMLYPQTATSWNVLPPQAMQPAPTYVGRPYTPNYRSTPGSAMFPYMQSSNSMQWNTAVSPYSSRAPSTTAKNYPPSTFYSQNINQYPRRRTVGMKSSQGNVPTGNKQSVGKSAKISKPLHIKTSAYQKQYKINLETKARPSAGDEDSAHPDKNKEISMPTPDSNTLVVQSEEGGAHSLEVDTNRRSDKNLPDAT
row,Sequence,PBM E-score
1,ATAAACCG,0.0871
2,CTTAAAAC,0.352
3,AAGCAATA,0.0028
4,AAAATGCA,0.00439
5,TGACCTCA,-0.0719
6,CGTCGCGC,0.00057
7,AACAAAAC,0.236
8,AATATATT,0.326
9,CACGCGTG,0.221
10,ACGATGAC,-0.173
11,GCTTTAAA,0.155
12,CATGTTTA,0.199
13,CGAGGACA,-0.0668
14,AACAAGCC,-0.125
15,CATTAAAC,0.191
16,ACACATAA,0.19
17,GGTCTTCA,-0.164
18,CCTCTTTC,-0.0876
19,TTGTAAAA,0.315
20,TACCAAAA,0.204
21,CAGGTAAA,0.248
22,GGACAGGA,-0.152
23,AACAAACA,0.269
24,ACACAAAT,0.108
25,GGCGGGGA,0.407

row,Sequence,PBM E-score
1,AAAAGTGA,0.267
2,CTCGTTTC,0.242
3,AGCTGAAC,-0.288
4,CTAATAAA,0.145
5,CATTTTTA,0.0631
6,GCAACAAC,-0.0707
7,CATATATG,0.18
8,ATGTTCCA,0.18
9,AGAAGACT,-0.22
10,ACAGCGAG,-0.00798
11,GGCGTGGA,-0.0873
12,GTACCAAA,0.0457
13,ATTTATTA,0.292
14,AGAGTTCA,-0.222
15,CCAATCCC,0.104
16,AAAATAAA,0.286
17,CCCCTCCG,0.171
18,ACGCCAGT,-0.084
19,AATATAAA,0.306
20,ACATCTTC,0.261
21,CCCTAACG,-0.00496
22,GAAACGAA,0.367
23,AAGTAAAG,-0.0589
24,AATCCAAA,0.14
25,TCGTTTAA,0.155

row,Sequence,PBM E-score
1,TCTCAAAA,0.275
2,AATGAAAA,0.292
3,AAACGTTT,0.283
4,AGTCTGCA,-0.122
5,CAGCGACC,-0.0234
6,ATCACCGG,-0.0135
7,CCATTTTA,0.267
8,CGGTTTAA,0.00247
9,ATTTAGGA,-0.039
10,AAGTAACT,0.0625
11,GGTCCTGA,-0.163
12,TTCAAAAA,0.298
13,ATGCTTAG,-0.205
14,ACCATAAT,0.114
15,AACTTATC,0.0734
16,CTGTAATA,0.119
17,TTAAAGAA,0.251
18,GCGAAACA,0.134
19,GCCGACGA,0.17
20,CAAAATTG,0.0598
21,GGAAACGA,0.275
22,CTCTGAAG,-0.104
23,AAAAATCT,0.318
24,GATTTCCC,-0.0998
25,AATCTTAT,0.0186

row,Sequence,PBM E-score
1,CAGCTTAC,0.0225
2,TGACATAA,0.268
3,GGTGTGAA,0.19
4,GAGCGATC,-0.105
5,AGGGTTTC,0.114
6,CTTTGCTA,0.162
7,GAACACTA,-0.13
8,GTCTGATA,0.16
9,ATTAAAAG,0.137
10,AAAATATA,0.241
11,AAGTAAAT,0.261
12,GAAACGTC,0.303
13,CGCTTCGA,-0.0748
14,CATTAAAG,0.034
15,TAATAAAA,0.225
16,CAAAAATC,0.123
17,AATACGCA,0.0688
18,AGAAACGA,0.207
19,AACGTTTA,0.00807
20,GCGCGCGC,0.353
21,ATTTCAAC,0.161
22,GGGAGAAC,-0.0492
23,ATACGTTG,-0.0291
24,TTGGAAAA,0.177
25,CATAAACC,0.0477

row,Sequence,PBM E-score
1,GTATATAC,-0.207
2,GCTCAGCA,-0.0833
3,CAGGCAAA,0.0381
4,CAATTAGA,0.102
5,CTCACCAC,-0.168
6,CTATTAAA,0.219
7,TCTTTCAA,0.0772
8,GCGATGAA,0.116
9,ATCAATTG,0.154
10,AAAAACCT,0.263
11,ATCAATTA,0.289
12,AATATCAG,0.0475
13,AATTTAAT,0.159
14,AAAACAGC,0.127
15,CGCTCCAG,0.0315
16,CGTGTGAA,0.14
17,CTGTCAGA,0.0092
18,TAAATGAA,0.185
19,ACTTCCAT,0.0326
20,GGGGGAAA,0.241
21,AATATGAA,0.269
22,AGGGCGTA,-0.176
23,CGACCTTA,0.111
24,AACAGCCA,-0.019
25,AGGGCGTG,-0.116

row,Sequence,PBM E-score
1,CGCTGAGC,-0.154
2,AGATGAAG,0.102
3,AATTAATT,0.254
4,AAACATGT,0.301
5,AGATGTGC,-0.154
6,TTCTGCAA,0.182
7,CTGAAATC,-0.0192
8,CAGGTCCC,-0.104
9,AACGACCC,-0.126
10,ATGTGTCA,0.119
11,CTGTGAAA,0.322
12,CGCTCTTC,0.00173
13,GGCAAAAC,0.133
14,ACCACTTG,0.0214
15,CCTGGTAG,-0.00862
16,CGCCTACA,0.0882
17,ATTTGAAA,0.366
18,CCGTTGCC,-0.253
19,GGCAATAC,0.0406
20,AACATTAA,0.301
21,AAACCCCC,-0.122
22,TGTCACAA,0.3
23,CCCGAACA,0.128
24,ATTATCCG,0.294
25,AGAAACAA,0.26

row,Sequence,PBM E-score
1,GTCTTATA,0.0618
2,AATCAATG,0.0688
3,CGTTAGGC,-0.0275
4,TATCTTCA,0.15
5,GGGGGGGA,-0.298
6,CGACGCAG,-0.237
7,ATCTCGAC,0.0726
8,CGATGAAA,0.289
9,CTTCACAA,-0.0638
10,CTCACCAA,0.284
11,CCAAATTA,0.221
12,AATGTTTC,0.318
13,ATGACTAG,-0.183
14,AGTAATAG,0.0705
15,CCATATCC,0.0086
16,GGATGAAC,-0.196
17,CAAACAGA,0.12
18,ACAGGATG,0.0588
19,CCCGGCGG,0.0682
20,AAGGTCCC,-0.279
21,AAGGCGGC,-0.0929
22,TAGCTGGA,-0.0515
